Experimental findings from PubChem BioAssay (EPA / NIEHS) are described below.

Records with an inconclusive call do not appear. Activity calls are given as the source filed them. How the source made its calls: active means hit-call score of the fitted dose curve at least 0.9, where 1 is the maximum; inconclusive means response in the unintended direction; inactive means score below 0.9.

In assay [1] the target is rat Thyrotropin Releasing Hormone Receptor (TRH), Trhr (gene 25570) (UniProt Q01717). Kind of assay: NVS_GPCR_rTRH: NovaScreen (NVS) G Protein-Coupled Receptor Assay for rat Thyrotropin Releasing Hormone Receptor (TRH) (AID 2283329).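 Further: hit means lower bound tracer signal versus DMSO baseline.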 The essentials: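 Competitive radioligand binding on rat forebrain membrane preparations, with filtration and scintillation readout after 4 h. Primary testing in duplicate at 25 uM; actives confirmed in concentration-response. DMSO defined baseline.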
rat Thyrotropin Releasing Hormone Receptor (TRH), Trhr (gene 25570), sequence (Q01717 whole entry, looked up): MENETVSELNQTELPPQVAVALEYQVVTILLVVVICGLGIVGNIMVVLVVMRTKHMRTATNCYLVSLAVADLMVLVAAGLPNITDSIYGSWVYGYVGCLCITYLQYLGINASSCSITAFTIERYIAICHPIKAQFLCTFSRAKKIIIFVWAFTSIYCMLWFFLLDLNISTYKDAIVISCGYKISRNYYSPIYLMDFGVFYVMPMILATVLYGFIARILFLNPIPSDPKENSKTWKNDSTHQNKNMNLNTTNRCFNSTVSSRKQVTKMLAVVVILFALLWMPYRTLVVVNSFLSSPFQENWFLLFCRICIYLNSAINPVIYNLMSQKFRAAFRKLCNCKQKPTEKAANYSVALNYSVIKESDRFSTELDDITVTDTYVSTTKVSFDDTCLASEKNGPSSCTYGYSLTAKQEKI

Assay [2] has as its target Sodium channel protein type 1 subunit alpha (Rattus norvegicus) (UniProt P04774). In words: NVS_IC_rNaCh_site2: NovaScreen (NVS) Ion Channel Assay for rat Sodium Channel, Site 2 (NaCh) (AID 2283322).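 Further: hit means loss of radioligand binding signal relative to DMSO so AC50 marks displacement.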 The essentials:
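Initial duplicate single-point testing at 25 uM, followed by concentration-response runs for actives. Binding of radioligand to rat forebrain membranes quantified after 1 h via filter-based radiodetection.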

The target of assay [3] is chimpanzee Androgen Receptor (AR), AR (gene 747460) (UniProt O97775). In words: NVS_NR_cAR: NovaScreen (NVS) Nuclear Receptor Binding Assay for chimpanzee Androgen Receptor (AR) (AID 2283346).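 Further: radioligand displacement from AR measured by scintillation counting in a cell-free assay; a loss of bound radioligand signal versus DMSO counts as binding.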 The essentials: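 Cell-free competition binding with insect-cell (Sf9/Sf21) extracted chimpanzee AR; scintillation signal from lysate at 72 h. Screened in duplicate at 25 uM, then concentration-response for actives; fitting relative to DMSO.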
chimpanzee Androgen Receptor (AR), AR (gene 747460), sequence (O97775 whole entry, looked up): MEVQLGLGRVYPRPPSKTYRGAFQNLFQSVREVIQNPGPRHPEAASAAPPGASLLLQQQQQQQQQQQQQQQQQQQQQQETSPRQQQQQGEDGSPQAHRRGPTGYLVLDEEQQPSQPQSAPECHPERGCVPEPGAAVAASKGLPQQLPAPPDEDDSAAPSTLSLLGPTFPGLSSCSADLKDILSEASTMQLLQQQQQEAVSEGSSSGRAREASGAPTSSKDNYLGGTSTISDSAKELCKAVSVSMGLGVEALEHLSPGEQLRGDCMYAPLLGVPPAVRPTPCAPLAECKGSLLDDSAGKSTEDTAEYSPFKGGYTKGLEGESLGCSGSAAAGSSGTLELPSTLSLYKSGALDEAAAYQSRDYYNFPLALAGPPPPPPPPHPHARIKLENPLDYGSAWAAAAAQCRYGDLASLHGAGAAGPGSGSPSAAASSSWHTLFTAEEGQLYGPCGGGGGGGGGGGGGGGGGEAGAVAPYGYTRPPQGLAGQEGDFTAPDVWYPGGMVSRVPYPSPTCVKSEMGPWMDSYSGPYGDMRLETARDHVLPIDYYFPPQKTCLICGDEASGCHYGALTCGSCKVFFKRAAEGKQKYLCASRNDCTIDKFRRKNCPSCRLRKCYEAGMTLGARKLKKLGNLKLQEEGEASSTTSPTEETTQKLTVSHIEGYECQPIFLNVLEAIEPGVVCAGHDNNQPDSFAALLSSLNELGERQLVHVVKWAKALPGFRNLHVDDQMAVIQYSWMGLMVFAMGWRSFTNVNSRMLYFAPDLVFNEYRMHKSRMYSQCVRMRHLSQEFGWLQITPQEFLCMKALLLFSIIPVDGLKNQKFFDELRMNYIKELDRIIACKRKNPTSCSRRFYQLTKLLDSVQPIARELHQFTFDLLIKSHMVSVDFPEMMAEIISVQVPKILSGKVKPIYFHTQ

The target of assay [4] is human Peripheral-type Benzodiazepine Receptor (PBR), TSPO (gene 706) (UniProt P30536). Kind of assay: NVS_MP_hPBR: NovaScreen (NVS) Membrane Protein Assay for human Peripheral-type Benzodiazepine Receptor (PBR) (AID 2283331).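 Further: hits reduce radioligand binding relative to DMSO baseline.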 The essentials: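 Cell-free binding to human colonic membrane preparations measured by filter-based scintillation counting after 1 h. Compounds first run at 25 uM in duplicate, then concentration series for actives; signal loss against DMSO baseline.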
human Peripheral-type Benzodiazepine Receptor (PBR), TSPO (gene 706), sequence (P30536 whole entry, looked up): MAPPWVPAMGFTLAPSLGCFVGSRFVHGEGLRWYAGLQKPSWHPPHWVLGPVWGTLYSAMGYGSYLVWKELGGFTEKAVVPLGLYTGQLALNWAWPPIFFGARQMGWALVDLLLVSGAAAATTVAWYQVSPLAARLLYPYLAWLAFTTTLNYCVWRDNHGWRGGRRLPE

Assay [5] deals with rat Peripheral-type Benzodiazepine Receptor (PBR), Tspo (gene 24230) (UniProt P16257). Kind of assay: NVS_MP_rPBR: NovaScreen (NVS) Membrane Protein Assay for rat Peripheral-type Benzodiazepine Receptor (PBR) (AID 2283335). The essentials:
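Competitive displacement of specific radioligand from rat kidney membrane PBR, read by filtration and scintillation after 1 h. Compounds first tested at 25 uM in duplicate, then in concentration series; signal loss relative to DMSO.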

Assay [6] in a line: NVS_IC_rCaBTZCHL: NovaScreen (NVS) Ion Channel Assay for Calcium Channel, Type L, Benzothiazepine Site (CaBTZCHL) (AID 2283337). The essentials:
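Rat cortical membrane preparation incubated 1.5 h with compound and benzothiazepine-site radioligand; loss of filter-bound counts versus DMSO marks displacement. Initial duplicate testing at 25 uM, actives followed up in concentration series.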

The target in assay [7] is Androgen Receptor/SRC-1 Co-activator, AR (gene 367) (UniProt P10275). In words: OT_AR_ARSRC1_0960: Odyssey Thera (OT) 16-hour HEK293T Protein-Complementation Assay for Androgen Receptor/SRC-1 Co-activator (AID 2283353).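 Further: actives raise the signal above DMSO so potency reflects increased AR and SRC-1 complex.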 The essentials: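 Endpoint is gain-of-signal N/C fluorescence ratio in the 488 nm channel versus DMSO, from at least 400 cells per image, measured 16 h post-dosing. Cells: HEK293T stably carrying split-Venus AR/SRC-1 complementation constructs.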
Androgen Receptor/SRC-1 Co-activator, AR (gene 367), sequence (P10275 whole entry, looked up): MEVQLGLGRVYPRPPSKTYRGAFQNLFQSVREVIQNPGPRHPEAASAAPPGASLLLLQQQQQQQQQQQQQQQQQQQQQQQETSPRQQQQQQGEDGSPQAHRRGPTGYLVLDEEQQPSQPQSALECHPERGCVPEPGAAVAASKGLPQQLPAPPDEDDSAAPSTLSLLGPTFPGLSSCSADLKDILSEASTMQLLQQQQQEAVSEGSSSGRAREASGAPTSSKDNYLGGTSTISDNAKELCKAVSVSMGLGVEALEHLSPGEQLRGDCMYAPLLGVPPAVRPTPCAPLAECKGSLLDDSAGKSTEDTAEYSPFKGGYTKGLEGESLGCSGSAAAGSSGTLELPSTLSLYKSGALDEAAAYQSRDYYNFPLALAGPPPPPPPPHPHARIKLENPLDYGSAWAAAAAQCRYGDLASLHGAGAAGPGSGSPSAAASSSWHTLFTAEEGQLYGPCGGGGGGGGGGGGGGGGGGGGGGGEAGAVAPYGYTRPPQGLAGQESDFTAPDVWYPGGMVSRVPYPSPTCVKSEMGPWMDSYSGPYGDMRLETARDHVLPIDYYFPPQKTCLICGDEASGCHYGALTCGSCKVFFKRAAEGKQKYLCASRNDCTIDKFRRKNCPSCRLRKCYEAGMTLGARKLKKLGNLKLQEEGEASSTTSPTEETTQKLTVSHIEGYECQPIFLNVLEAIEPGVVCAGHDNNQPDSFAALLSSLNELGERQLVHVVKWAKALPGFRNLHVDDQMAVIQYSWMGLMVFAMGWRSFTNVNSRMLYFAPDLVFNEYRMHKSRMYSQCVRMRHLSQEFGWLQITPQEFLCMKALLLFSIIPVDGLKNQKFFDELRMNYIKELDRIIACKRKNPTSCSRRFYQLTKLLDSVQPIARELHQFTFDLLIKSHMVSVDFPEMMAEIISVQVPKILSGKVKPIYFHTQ

Assay [8] addresses Estrogen receptor beta (Homo sapiens) (UniProt Q92731). Kind of assay: OT_ER_ERbERb_0480: Odyssey Thera (OT) 8-hour HEK293T Protein-Complementation Assay for Estrogen Receptor-beta/-beta Homodimer (AID 2283357).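 Further: active means signal gain over DMSO baseline.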 The essentials:
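ER-beta LBD homodimer PCA stably expressed in HEK293T; 8 h compound exposure, then formaldehyde fixation and Draq5 staining. Gain in nuclear/cytoplasmic fluorescence intensity versus DMSO vehicle, read on laser scanning cytometer.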

The target of assay [9] is PGR (gene 5241) (UniProt P06401). Kind of assay: NVS_NR_hPR: NovaScreen (NVS) Nuclear Receptor Binding Assay for human Progestron Receptor (PR) (AID 2283360).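 Further: active means loss of bound radioligand signal versus DMSO baseline.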 The essentials: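 T47D-derived receptor preparation, cell-free, with tritiated or iodinated radioligand displacement measured by scintillation 18 h post-dosing. Single 25 uM duplicate screen, then concentration series; signal loss relative to DMSO.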
PGR (gene 5241), sequence (P06401 whole entry, looked up): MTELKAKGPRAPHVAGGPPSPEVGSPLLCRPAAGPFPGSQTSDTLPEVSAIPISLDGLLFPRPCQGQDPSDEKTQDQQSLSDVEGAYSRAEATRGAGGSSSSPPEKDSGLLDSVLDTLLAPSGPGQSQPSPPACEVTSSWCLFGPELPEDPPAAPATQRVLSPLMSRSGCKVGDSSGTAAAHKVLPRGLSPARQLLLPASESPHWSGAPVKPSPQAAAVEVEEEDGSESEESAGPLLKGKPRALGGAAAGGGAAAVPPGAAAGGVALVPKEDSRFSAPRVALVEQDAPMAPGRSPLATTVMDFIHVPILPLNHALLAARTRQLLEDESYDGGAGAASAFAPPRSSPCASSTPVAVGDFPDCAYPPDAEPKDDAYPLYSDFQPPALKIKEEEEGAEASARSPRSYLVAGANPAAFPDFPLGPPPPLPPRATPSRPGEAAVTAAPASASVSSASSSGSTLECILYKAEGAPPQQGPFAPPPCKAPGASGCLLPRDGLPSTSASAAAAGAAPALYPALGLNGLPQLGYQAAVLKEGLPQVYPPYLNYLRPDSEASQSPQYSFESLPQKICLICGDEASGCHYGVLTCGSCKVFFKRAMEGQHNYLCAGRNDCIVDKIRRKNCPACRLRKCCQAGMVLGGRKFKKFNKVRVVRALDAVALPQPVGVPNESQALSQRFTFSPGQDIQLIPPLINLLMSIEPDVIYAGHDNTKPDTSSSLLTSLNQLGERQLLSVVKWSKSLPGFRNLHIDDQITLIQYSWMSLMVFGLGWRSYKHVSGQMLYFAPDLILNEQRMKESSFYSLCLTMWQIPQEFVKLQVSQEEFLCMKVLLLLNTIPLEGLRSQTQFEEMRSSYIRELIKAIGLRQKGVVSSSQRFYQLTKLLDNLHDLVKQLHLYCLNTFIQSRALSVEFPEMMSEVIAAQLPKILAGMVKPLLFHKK

Assay [10] addresses Retinoic acid receptor alpha (Homo sapiens) (UniProt P10276). Kind of assay: NVS_NR_hRAR_Antagonist: NovaScreen (NVS) Nuclear Receptor Binding Assay for human Retinoic Acid Alpha Receptor Antagonism (RAR) (AID 2283358). The essentials: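 RARalpha antagonism was read by TR-FRET as loss of binding signal versus DMSO, 2 h after chemical addition, in a biochemical format. Single-concentration duplicates (25 uM) were run first, and actives were retested in concentration series.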

In assay [11] the target is Estrogen receptor (Homo sapiens) (UniProt P03372). In words: NVS_NR_hER: NovaScreen (NVS) Nuclear Receptor Binding Assay for human Estrogen Receptor (ER) (AID 2283348). The essentials:
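Cell-free MCF7-derived ER preparation, specific radioligand displaced by test compound, read by scintillation counting 18 h post-dosing. Duplicate single-point 25 uM screen, then concentration-response confirmation; DMSO baseline.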

The target is the same in assay [12]. In words: OT_ER_ERaERa_1440: Odyssey Thera (OT) 24-hour HEK293T Protein-Complementation Assay for Estrogen Receptor-alpha/-alpha Homodimer (AID 2283349).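 Further: hits raise fluorescence above DMSO for agonists and antagonists alike.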 The essentials: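 HEK293T, stable ERα LBD (aa 310-547) homodimer PCA; 24 h compound exposure; mean fluorescence intensity (nuclear for agonists, nuclear plus cytoplasmic for antagonists) vs vehicle; positive fitting direction, DMSO baseline.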

For assay [13] the target is unchanged. Kind of assay: OT_ER_ERaERa_0480: Odyssey Thera (OT) 8-hour HEK293T Protein-Complementation Assay for Estrogen Receptor-alpha/-alpha Homodimer (AID 2283351).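 Further: rise in fluorescence from reassembled reporter fragments on ERα LBD homodimer in nucleus or whole cell.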 The essentials: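 HEK293T cells stably expressing a PCA pair of ER alpha LBD (residues 310-547) were dosed for 8 hours. The gain in fluorescence intensity, nuclear for agonists and whole-cell for antagonists, was measured by laser scanning cytometry against DMSO vehicle.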

Estrogen receptor (Homo sapiens), sequence (P03372 whole entry, looked up): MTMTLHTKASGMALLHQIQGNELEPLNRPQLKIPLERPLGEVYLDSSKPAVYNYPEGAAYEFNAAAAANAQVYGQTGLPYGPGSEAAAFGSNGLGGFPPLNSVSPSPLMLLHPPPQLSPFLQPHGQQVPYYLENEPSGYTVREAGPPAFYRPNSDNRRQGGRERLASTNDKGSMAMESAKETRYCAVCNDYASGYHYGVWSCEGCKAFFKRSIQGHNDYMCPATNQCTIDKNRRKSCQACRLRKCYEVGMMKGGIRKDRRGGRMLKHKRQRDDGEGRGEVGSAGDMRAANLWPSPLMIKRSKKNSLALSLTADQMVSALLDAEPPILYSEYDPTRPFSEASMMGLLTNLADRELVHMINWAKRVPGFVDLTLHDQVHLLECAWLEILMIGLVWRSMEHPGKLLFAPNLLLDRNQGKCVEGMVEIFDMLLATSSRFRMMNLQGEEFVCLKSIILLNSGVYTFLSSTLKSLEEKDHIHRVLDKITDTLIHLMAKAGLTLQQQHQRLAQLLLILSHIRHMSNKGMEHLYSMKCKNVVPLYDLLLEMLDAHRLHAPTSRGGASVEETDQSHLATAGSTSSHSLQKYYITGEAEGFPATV
rat Peripheral-type Benzodiazepine Receptor (PBR), Tspo (gene 24230), sequence (P16257 whole entry, looked up): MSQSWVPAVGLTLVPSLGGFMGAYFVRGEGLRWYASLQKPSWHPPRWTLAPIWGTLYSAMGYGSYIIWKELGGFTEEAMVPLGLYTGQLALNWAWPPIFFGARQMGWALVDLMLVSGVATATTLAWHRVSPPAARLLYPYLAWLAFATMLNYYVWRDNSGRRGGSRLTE
Retinoic acid receptor alpha (Homo sapiens), sequence (P10276 whole entry, looked up): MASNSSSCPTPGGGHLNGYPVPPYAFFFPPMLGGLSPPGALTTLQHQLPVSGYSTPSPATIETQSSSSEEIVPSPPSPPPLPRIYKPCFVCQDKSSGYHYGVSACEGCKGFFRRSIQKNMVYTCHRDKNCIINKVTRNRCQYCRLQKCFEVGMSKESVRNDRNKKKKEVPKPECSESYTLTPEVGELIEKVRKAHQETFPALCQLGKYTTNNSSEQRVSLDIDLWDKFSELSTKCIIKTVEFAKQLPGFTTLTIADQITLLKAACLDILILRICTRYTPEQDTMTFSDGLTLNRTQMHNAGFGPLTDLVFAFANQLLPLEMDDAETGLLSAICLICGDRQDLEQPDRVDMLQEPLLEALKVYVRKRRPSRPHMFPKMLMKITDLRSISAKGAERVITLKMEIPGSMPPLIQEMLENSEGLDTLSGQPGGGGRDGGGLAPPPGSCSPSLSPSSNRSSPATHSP

For the compound `OCCc1ccccc1`, the compound was called inactive in assay [1].

In the case of `C1=CC2C3C=CC(C3)C2C1` (configuration not stated), the result in assay [1] was inactive.

Take `CC=Cc1ccc(OC)c(OC)c1`: the compound was called inactive in assay [2].

Turning to `COC(=O)c1ccc(C)cc1C1=NC(C)(C(C)C)C(=O)N1` (configuration not stated) (tested in a mixture with another compound), the outcome in assay [1] was inactive.

Consider `CCCCCCCCN1CCCC1=O`, for which, in [1], the outcome was inactive.

For the compound `O=CCc1ccccc1`, the outcome in assay [1] and in [3] was inactive.

Take `c1ccc(Oc2ccccc2)cc1`: the compound was classed as inactive in assay [1], in [4], in assay [5] and in [6].

For the compound `CCOC(=O)[C@@H](C)Oc1ccc(Oc2nc3ccc(Cl)cc3o2)cc1`, the result in assay [1] and in assay [7] was inactive.

As to `CCNCCO`, in assay [1], the compound was classed as inactive.

Consider `CCCCC(CC)COC(C)=O` (configuration not stated), for which the result in assay [2], in assay [5] and in assay [8] was inactive.

Take `COS(=O)(=O)O`: the compound was called inactive in assay [1].

As usually defined, the AC50 is the midpoint of the concentration-response curve, whichever way the signal moves. As to `COc1ccc(CCN2CCC(Nc3nc4ccccc4n3Cc3ccc(F)cc3)CC2)cc1`, the results for the AC50 in [2] and in assay [6] were 115 nM (active) and 2180 nM (active), respectively. The outcome in assay [4] and in [9] was inactive.

Regarding `CSCCC=O`, in assay [1], the compound was classed as inactive.

On to `CCCCCCCCCCCCCCCC(=O)OC/C=C(C)/C=C/C=C(C)/C=C/C1=C(C)CCCC1(C)C`, for which the result in assay [2] and in assay [5] was inactive. In addition, the AC50 in assay [4] is 41100 nM (active).

Regarding `CC(C)(C)CC(C)(C)c1ccc(OCCOCC[N+](C)(C)Cc2ccccc2)cc1`, the call in assay [2] and in assay [4] was inactive. For the same compound, in [6], the AC50 is 2810 nM (active).

For `COCCc1ccc(OCC(O)CNC(C)C)cc1` (configuration not stated), the AC50 in [2] is 5040 nM (active).

On to `CCC(=O)O[C@@H]1C[C@H]2CC[C@]1(C)C2(C)C`, for which the compound was called inactive in [1].

Take `CCOC(=O)C1OC1c1ccccc1` (configuration not stated): in [1], the outcome was inactive.

`COc1ccc(OC)c(N=Nc2c(O)ccc3ccccc23)c1`: the compound was classed as inactive in assay [2]. In assay [3], the AC50 was 2850 nM (active).

`C=Cc1ccc(C)cc1`: the call in assay [1] was inactive.

Take `C=CC(C)(O)CCC=C(C)C` (configuration not stated): the compound was called inactive in assay [1].

For `CCCCCCCCC=CCCCCCCCC1=NCCN1CCO`, the compound was classed as inactive in assay [1]. Also, the AC50 was 35800 nM (active) in assay [3], 15700 nM (active) in assay [7] and 25000 nM (active) in assay [10].

`CS(=O)(=O)OCCCCOS(C)(=O)=O`: the result in [2], in assay [4], in assay [5], in assay [12] and in [13] was inactive. Besides, the AC50 in [11] is 875 nM (active).

Turning to `CCCCCCCCSCCO`, the compound was classed as inactive in assay [1] and in assay [7].

`C=C[Si]1(C)O[Si](C)(C=C)O[Si](C)(C=C)O[Si](C)(C=C)O1` (configuration not stated): in assay [1], the call was inactive.

As to `CS(=O)(=O)c1ccc(C2=C(c3ccccc3)C(=O)OC2)cc1`, the call in assay [2] and in [9] was inactive.

Consider `C[C@@H]1CCN(C(=O)[C@H](CCCN=C(N)N)NS(=O)(=O)c2cccc3c2NC[C@H](C)C3)[C@@H](C(=O)O)C1`, for which the half-maximal activity concentration (AC50) in assay [2] is 894 nM (active).
